# Measurements taken from the supplement of paper PMC10849652.
# The full data set covers some 8,800 targets. This sample favours those with a hit. About 0.5% of all pairs of compound and target were hits. Unmarked numbers belong to inactive results.
# Assays:
# Assay in all cases: log2 fold change, soluble protein after heating vs DMSO (PISA); higher = thermal stabilisation; K562 lysate, 10 uM; active = over 0.2 and 3.5 SD of the protein, either way, in both replicates (recomputed)
# lapatinib = compound: CS(=O)(=O)CCNCc1ccc(-c2ccc3ncnc(Nc4ccc(OCc5cccc(F)c5)c(Cl)c4)c3c2)o1 [lapatinib]
# Summary of the method: (§1)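 Log-two fold change in thermal stability relative to solvent controls is reported from duplicates. For each sample, crude K562 extract from dounce-homogenised pellets in PBS pH 7.4 with 1 mM MgCl2, at 1 mg/mL protein, was treated with 10 μM compound for 30 min. Aliquots heated for 3 min across 48°C-58°C were pooled, brought to 0.5% NP-40 at 4°C and cleared at 21,000xg for 90 min. The supernatant was quantified by TMTpro 16plex LC-MS/MS with channel sums equalised.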
# pictilisib = compound: CS(=O)(=O)N1CCN(Cc2cc3nc(-c4cccc5[nH]ncc45)nc(N4CCOCC4)c3s2)CC1 [pictilisib]
# Summary of the method: as §1
# crizotinib = compound: C[C@@H](Oc1cc(-c2cnn(C3CCNCC3)c2)cnc1N)c1c(Cl)ccc(F)c1Cl [crizotinib]
# Summary of the method: as §1
# [1] = compound: C[C@H](C1=CC=C(C=C1)C(=O)NC2=C3C=CNC3=NC=C2)N
# Summary of the method: as §1
# duvelisib = compound: C[C@H](Nc1ncnc2nc[nH]c12)c1cc2cccc(Cl)c2c(=O)n1-c1ccccc1 [duvelisib]
# Summary of the method: as §1
# gandotinib = compound: Cc1cc(Nc2cc(CN3CCOCC3)c3nc(C)c(Cc4ccc(Cl)cc4F)n3n2)n[nH]1 [gandotinib]
# Summary of the method: as §1
# tozasertib = compound: Cc1cc(Nc2cc(N3CCN(C)CC3)nc(Sc3ccc(NC(=O)C4CC4)cc3)n2)n[nH]1 [tozasertib]
# Summary of the method: as §1
# doramapimod = compound: Cc1ccc(-n2nc(C(C)(C)C)cc2NC(=O)Nc2ccc(OCCN3CCOCC3)c3ccccc23)cc1 [doramapimod]
# Summary of the method: as §1
# bafetinib = compound: Cc1ccc(NC(=O)c2ccc(CN3CC[C@H](N(C)C)C3)c(C(F)(F)F)c2)cc1Nc1nccc(-c2cncnc2)n1 [bafetinib]
# Summary of the method: as §1
# [2] = compound: Cc1cccc(CC(=O)N2CCc3c2ccc(-c2cn(C)c4ncnc(N)c24)c3F)n1
# Summary of the method: as §1
# UniProt O00483, sequence (O00483 whole entry, looked up): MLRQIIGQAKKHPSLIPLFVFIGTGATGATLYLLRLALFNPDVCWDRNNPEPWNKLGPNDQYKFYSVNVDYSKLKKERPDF
# UniProt Q86W56, sequence (Q86W56 whole entry, looked up): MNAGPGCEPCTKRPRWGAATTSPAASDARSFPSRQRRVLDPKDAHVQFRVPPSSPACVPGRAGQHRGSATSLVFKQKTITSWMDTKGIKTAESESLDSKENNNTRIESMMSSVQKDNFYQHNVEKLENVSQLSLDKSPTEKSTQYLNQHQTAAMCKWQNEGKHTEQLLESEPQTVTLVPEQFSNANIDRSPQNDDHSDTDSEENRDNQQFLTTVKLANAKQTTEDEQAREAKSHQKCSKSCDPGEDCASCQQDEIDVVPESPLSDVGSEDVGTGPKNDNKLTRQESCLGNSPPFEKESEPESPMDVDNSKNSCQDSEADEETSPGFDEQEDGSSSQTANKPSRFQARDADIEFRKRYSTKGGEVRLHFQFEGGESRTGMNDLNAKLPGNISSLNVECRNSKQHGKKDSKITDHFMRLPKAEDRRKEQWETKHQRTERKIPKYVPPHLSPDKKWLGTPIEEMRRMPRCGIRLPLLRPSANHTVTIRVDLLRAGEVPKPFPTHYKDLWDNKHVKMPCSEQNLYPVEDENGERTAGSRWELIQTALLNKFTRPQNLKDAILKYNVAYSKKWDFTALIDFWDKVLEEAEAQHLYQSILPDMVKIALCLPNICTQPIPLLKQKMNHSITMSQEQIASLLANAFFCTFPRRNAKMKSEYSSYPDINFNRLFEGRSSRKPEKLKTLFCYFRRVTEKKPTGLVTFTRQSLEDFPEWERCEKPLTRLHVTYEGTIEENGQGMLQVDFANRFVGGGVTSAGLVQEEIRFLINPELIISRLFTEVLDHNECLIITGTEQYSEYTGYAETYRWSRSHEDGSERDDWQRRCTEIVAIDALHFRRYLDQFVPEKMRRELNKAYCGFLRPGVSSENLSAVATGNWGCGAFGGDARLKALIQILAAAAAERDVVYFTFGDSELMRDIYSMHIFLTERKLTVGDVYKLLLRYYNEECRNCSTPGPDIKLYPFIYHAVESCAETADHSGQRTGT
# UniProt P52701, sequence (P52701 whole entry, looked up): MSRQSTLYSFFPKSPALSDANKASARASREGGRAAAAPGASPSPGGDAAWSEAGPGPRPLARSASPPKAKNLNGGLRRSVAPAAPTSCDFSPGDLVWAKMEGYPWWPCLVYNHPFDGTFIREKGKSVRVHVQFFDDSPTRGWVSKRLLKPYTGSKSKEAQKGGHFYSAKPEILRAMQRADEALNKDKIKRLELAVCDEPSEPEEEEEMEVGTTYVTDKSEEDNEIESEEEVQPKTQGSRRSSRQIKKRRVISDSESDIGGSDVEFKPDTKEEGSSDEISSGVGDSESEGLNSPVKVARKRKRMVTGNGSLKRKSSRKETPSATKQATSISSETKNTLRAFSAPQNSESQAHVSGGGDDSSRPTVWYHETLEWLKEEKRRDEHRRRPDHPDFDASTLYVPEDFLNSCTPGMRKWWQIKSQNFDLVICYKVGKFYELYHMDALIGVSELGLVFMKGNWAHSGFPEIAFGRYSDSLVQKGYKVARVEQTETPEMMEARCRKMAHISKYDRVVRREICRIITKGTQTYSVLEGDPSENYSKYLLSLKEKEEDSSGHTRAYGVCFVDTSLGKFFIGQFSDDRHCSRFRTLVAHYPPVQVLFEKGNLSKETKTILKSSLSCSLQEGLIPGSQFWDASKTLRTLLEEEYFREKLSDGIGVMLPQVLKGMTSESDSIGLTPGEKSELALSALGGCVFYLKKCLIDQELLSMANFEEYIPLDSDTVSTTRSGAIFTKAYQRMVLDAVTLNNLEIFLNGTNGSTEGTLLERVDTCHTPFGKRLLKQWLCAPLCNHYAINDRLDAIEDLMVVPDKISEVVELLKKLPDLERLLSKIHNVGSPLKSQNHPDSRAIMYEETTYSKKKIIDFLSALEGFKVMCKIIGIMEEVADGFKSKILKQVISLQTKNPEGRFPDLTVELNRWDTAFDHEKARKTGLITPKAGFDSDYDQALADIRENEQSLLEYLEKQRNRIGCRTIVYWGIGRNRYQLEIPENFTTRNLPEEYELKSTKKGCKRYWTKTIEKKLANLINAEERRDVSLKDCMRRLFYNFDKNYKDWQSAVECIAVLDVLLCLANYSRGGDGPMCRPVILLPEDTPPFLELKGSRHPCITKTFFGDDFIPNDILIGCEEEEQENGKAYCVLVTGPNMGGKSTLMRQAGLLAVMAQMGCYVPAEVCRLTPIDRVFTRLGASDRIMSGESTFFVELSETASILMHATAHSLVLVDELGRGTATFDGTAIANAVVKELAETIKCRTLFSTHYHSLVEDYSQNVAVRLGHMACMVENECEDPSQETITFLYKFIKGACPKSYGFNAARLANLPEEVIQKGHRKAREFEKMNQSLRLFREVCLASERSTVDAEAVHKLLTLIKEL
# UniProt Q9NX02, sequence (Q9NX02 whole entry, looked up): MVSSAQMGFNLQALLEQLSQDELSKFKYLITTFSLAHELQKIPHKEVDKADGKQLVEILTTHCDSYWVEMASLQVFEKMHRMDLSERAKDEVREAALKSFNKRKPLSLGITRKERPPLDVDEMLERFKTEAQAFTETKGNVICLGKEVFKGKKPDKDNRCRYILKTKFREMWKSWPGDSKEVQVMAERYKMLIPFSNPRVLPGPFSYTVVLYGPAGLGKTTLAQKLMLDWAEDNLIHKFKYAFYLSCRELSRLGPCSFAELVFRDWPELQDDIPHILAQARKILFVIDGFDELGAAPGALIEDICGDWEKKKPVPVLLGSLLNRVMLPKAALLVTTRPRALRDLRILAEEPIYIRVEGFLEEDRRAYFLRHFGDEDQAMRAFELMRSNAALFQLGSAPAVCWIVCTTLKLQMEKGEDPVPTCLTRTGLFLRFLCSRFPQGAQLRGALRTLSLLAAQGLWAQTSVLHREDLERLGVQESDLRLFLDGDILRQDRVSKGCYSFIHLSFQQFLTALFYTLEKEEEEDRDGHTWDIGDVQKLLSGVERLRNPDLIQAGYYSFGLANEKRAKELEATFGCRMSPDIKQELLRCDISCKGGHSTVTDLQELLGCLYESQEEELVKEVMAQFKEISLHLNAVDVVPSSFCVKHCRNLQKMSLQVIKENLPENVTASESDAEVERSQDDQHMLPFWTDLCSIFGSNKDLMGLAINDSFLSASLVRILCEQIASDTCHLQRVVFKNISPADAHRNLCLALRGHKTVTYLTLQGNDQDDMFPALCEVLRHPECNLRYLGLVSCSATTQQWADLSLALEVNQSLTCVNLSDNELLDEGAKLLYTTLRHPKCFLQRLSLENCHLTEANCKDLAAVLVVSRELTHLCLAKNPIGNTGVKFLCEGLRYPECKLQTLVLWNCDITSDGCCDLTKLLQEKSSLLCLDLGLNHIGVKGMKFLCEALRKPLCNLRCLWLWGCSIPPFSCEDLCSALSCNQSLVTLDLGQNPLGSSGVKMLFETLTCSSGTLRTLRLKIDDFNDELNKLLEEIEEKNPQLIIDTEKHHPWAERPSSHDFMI
# UniProt Q9Y5A7, sequence (Q9Y5A7 whole entry, looked up): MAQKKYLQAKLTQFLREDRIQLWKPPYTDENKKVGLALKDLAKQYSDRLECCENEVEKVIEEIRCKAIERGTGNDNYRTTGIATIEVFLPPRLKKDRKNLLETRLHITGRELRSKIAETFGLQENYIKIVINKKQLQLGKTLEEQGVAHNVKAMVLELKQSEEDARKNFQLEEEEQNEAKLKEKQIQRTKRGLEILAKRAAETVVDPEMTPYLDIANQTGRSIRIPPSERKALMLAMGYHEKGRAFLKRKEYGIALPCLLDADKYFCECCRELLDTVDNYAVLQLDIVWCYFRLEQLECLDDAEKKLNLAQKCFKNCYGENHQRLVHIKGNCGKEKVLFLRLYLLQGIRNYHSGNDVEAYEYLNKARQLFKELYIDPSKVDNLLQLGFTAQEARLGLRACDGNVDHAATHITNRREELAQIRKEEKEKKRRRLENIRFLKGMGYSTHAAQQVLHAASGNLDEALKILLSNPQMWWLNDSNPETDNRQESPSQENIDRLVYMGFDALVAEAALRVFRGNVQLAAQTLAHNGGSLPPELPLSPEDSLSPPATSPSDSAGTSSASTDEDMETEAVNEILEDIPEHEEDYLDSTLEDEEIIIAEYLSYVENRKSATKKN
# UniProt Q8NE18, sequence (Q8NE18 whole entry, looked up): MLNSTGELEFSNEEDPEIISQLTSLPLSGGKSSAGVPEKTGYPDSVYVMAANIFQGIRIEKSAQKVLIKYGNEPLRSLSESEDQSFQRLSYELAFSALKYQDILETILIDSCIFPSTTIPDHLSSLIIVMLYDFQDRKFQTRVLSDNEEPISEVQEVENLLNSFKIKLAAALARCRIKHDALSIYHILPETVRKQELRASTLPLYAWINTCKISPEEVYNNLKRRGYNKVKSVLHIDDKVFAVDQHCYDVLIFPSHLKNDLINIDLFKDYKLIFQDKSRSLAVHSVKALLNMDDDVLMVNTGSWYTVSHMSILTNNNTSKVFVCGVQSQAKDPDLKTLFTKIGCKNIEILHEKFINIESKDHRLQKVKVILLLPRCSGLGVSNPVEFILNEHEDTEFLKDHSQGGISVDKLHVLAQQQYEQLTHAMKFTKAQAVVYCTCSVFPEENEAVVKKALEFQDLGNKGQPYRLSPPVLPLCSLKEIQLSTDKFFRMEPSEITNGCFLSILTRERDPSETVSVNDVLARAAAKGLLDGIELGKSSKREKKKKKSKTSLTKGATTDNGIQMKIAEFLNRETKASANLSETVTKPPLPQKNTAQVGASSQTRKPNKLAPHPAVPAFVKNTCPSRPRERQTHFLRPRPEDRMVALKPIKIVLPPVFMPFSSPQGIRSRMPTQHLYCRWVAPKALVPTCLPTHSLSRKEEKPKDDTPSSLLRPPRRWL
# UniProt Q5JRK9, sequence (Q5JRK9 whole entry, looked up): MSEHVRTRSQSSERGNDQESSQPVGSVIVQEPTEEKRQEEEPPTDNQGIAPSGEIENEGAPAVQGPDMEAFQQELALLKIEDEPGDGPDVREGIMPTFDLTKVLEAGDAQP
# UniProt Q99417, sequence (Q99417 whole entry, looked up): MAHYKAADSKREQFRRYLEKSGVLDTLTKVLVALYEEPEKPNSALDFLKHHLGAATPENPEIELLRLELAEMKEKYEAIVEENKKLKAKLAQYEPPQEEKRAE
Target,log2 fold change (lapatinib),log2 fold change (pictilisib),log2 fold change (crizotinib),log2 fold change [1],log2 fold change (duvelisib),log2 fold change (gandotinib),log2 fold change (tozasertib),log2 fold change (doramapimod),log2 fold change (bafetinib),log2 fold change [2]
MTA1 (UniProt Q13330),-0.002,0,-0.008,0.001,-0.059,-0.067,-0.002,-0.009,0.023,0.017
OGT (UniProt O15294),-0.006,-0.038,-0.038,-0.016,-0.016,-0.086,0.016,0.009,-0.011,-0.029
MTHFD1L (UniProt B7ZM99),-0.075,-0.036,-0.036,0.017,0.026,-0.039,0.002,0.035,-0.054,0.018
MYCBP (UniProt Q99417),0.01,-0.052,0.003,-0.498 (active),0.02,0.105,0.028,0.008,-0.018,0.182
NELFA (UniProt Q9H3P2),-0.031,0.021,0.018,0.06,-0.018,-0.079,0.048,0.022,-0.048,-0.003
MRPL53 (UniProt Q96EL3),0.022,-0.004,0.031,0.079,0,-0.04,0.016,0.009,0.005,0.012
MYH11 isoform 2 (UniProt P35749),0.075,-0.002,0.054,0.279 (active),0.055,-0.004,0.031,-0.044,0.303,-0.018
OGFOD2 (UniProt Q6N063),0.034,-0.031,-0.017,-0.029,0.045,-0.016,0.019,-0.013,-0.09,0.032
MTA3 (UniProt Q9BTC8),0.006,0.026,-0.058,-0.022,0.001,-0.013,-0.008,0.002,-0.048,0.051
OAT (UniProt P04181),-0.02,0.021,-0.034,-0.066,-0.025,0.063,0.01,-0.029,0,0.044
NLRP2 (UniProt Q9NX02),0.004,-0.025,-0.029,0.091,0.005,-0.049,0.005,0.051,-0.023,-0.018
NUB1 (UniProt Q9Y5A7),-0.002,-0.022,0.012,0.009,-0.004,0.011,0.027,-0.023,-0.047,-0.002
NDUFA4 (UniProt O00483),0.124,0.017,0.02,0.009,0.059,-0.294 (active),-0.01,0.02,0,-0.026
MSH6 (UniProt P52701),-0.004,-0.005,-0.076,-0.003,0.014,-0.087,0.013,0.037,-0.051,0.022
NPTN (UniProt Q9Y639),-0.057,-0.045,-0.058,-0.011,0.049,0.003,0.007,0.056,-0.029,0.011
MRPL58 (UniProt Q14197),0.035,-0.034,-0.063,0.365 (active),-0.034,-0.009,0.045,-0.026,-0.03,-0.119
PARG (UniProt Q86W56),0.017,-0.035,-0.058,0.047,-0.02,-0.065,-0.033,0.005,-0.004,-0.01
NCAPG2 (UniProt Q86XI2),-0.062,-0.006,-0.048,-0.108,-0.052,-0.011,0.023,0.062,-0.074,0.143
MRPS12 (UniProt O15235),0.006,-0.024,-0.019,0.003,-0.022,-0.022,0.048,0.03,0.036,-0.003
NT5DC2 isoform 2 (UniProt Q9H857),-0.036,-0.019,0.004,-0.018,-0.01,0.021,-0.019,-0.029,-0.027,-0.027
NRIP1 (UniProt P48552),-0.052,-0.007,-0.155,-0.396,-0.014,0.407,–,0.048,-0.07,0.26
NFAT5 isoform 4 (UniProt O94916),–,-0.138,-0.028,–,–,–,–,-0.158,-0.053,–
PAGE2B (UniProt Q5JRK9),0.216,–,0.051,0.267,0.011,-0.115,-0.017,0.025,–,-0.097
NSUN7 (UniProt Q8NE18),-0.094,-0.001,-0.374,-0.039,–,0.022,0.152,0.045,0.285,0.125
